Assay outcomes from PubChem BioAssay.
Most compounds without a hit are left out; they make up all but 18% or so of the library.
TDP1 cell noCPT = qHTS for Inhibitors of human tyrosyl-DNA phosphodiesterase 1 (TDP1): qHTS in cells in absence of CPT; DT40 Tdp1-/- hTDP1 cells, no CPT, ATP luminescence, 48 h; Potency, µM (doses to about 46.2 µM), inactives show top-dose activity change, negative = growth inhibition, actives largely listed as inhibitors; hit rate 15% among 420,000; also: potency is read from the fitted curve at half-maximal effect; nearly all actives have a fitted effect of over 55% in size
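Chicken DT40 Tdp1-/- cells stably complemented with human TDP1 were seeded at 400 cells/well with DMSO in place of 20 nM camptothecin. After compound pinning, cells grew at least 48 hr at 37 °C; viability read by CellTiter-Glo luminescence.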
IL-1B inflam inh = inflammasome signaling inhibition, IL-1 beta readout; THP-1 LPS/ATP IL-1B secretion, AlphaLISA, 16 h; active compounds read low; activity change, % at 57.5 µM; hit rate 4.7% among 360,000; in the data active = activity change below about -50%; inconclusive = mostly about -30% to -49%
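Secreted IL-1B measured by AlphaLISA bead assay after 16 h compound exposure of THP-1 cells; compounds (final up to 57.5 uM) added 1 h before LPS (250 ng/mL) and ATP (1.25 mM) stimulation; lower signal means less secretion.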
Six1-Eya2 blk = inhibitors of human Six1/Eya2 interaction. AlphaScreen GST-Six1/His-Eya2 binding, biochemical; active compounds read low. activity change, % (no concentration beside the values). hit rate 0.56% among 360,000. AID 651725; in the data active = activity change below about -65%; inconclusive = mostly about -30% to -63%
Target sequence (O00167 whole entry, looked up): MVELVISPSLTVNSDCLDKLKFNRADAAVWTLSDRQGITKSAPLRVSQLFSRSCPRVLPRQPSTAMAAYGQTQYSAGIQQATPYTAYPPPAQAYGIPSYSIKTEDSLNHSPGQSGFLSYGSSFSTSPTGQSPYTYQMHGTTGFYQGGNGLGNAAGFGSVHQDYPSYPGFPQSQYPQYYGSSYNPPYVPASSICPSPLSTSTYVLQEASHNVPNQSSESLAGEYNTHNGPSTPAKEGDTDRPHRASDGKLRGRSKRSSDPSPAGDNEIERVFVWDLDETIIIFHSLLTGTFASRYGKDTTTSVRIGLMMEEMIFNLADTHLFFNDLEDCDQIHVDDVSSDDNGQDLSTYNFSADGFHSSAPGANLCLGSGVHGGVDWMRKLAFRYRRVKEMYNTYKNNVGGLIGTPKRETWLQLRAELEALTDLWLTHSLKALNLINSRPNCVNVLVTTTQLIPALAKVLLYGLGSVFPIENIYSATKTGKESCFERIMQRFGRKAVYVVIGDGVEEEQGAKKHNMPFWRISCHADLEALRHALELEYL
Target sequence (Q15475 whole entry, looked up): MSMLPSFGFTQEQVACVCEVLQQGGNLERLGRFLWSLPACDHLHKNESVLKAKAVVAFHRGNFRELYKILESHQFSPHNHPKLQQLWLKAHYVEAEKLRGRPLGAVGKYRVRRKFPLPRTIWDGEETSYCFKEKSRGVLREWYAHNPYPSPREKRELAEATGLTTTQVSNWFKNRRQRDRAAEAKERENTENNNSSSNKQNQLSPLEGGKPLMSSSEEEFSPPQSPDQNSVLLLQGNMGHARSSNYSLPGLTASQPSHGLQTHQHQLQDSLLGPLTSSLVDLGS
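AlphaScreen luminescence read after one hour at 37 °C in darkness. Pin-transferred compounds met GST-Six1 and His-Eya2 protein (5X stock 250 nM/500 nM) plus glutathione donor and Ni-chelate acceptor beads (5X, 50 ug/mL).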
TDP1 block = blocks human tyrosyl-DNA phosphodiesterase 1; Q9NUW8; AID 485290; Potency, µM (series often up to 130 µM), inactives show at the top dose activity change, negative = inhibition, hits mostly inhibitors; recombinant TDP1, AlphaScreen DNA substrate cleavage; hit rate 0.28% among 350,000; also: potency is read from the fitted curve at half-maximal effect; nearly all actives have a fitted effect of over 40% in size
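AlphaScreen read-out: signal falls as enzyme removes the 3' tyrosine-FITC from a 5'-biotinylated DNA oligo (15 nM, 5 min, RT). Enzyme was E. coli-made recombinant Tdp1 at 1 nM, exposed to compound for 15 min beforehand; beads 10 ug/ml, 10 min.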
CtBP-E1A inh = CtBP/E1A binding inhibition | AlphaScreen GST-E1A/His-CtBP binding, 1536-well; active compounds read low | activity change, % (concentration not given with the values) | hit rate 0.49% among 340,000; in the data active = activity change below about -65%; inconclusive = mostly about -30% to -63%
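In 5 uL wells, 23 nL compound meets equimolar GST-E1A and His-CtBP (5X stock 125 nM each) for 2 h, 37 °C. Beads (5X, 50 ug/mL) then 1 h, 37 °C, dark.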
DT40 TDP1 CPT = DT40-hTDP1 cell growth loss with CPT | Potency, µM (titrated, usually from 46.2 µM), for inactives: top-dose activity change, negative = growth inhibition, usual class: inhibitors | chicken DT40 Tdp1-/-;hTDP1 cells + 20 nM CPT, ATP luminescence, 48 h | hit rate 12% among 420,000; also: potency is read from the fitted curve at half-maximal effect; nearly all actives have a fitted effect of over 55% in size
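Chicken DT40 Tdp1-/- cells complemented with human TDP1, 400 cells/well, exposed to compounds plus 20 nM camptothecin for at least 48 h at 37 C; viability read as ATP content by CellTiter-Glo luminescence.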
An asterisk follows results filed as active; [ ] = another dose, or the depositor's remark. Unless noted, calls follow the shape of the dose curve; as a rule, active = well fitted curve in the direction sought with a large enough effect; inconclusive = small, poorly fitted or top-dose-only effect, or another doubt; inactive = no such curve, though single readings can be large; an effect the other way counts as inactive or inconclusive. % is scaled to controls: 0 for no effect and ±100 for the full control effect.

Screening Cc1cc(C)cc(NC(=O)CCCSc2nc3ccccc3[nH]2)c1 returned TDP1 cell noCPT inconclusive, IL-1B inflam inh inconclusive, Six1-Eya2 blk -11.4, TDP1 block 5.8%, CtBP-E1A inh -7.0 and DT40 TDP1 CPT inconclusive.
CC(=O)N1CCCN(Cc2cn(-c3ccc(C)cc3)nc2-c2ccc(F)cc2)CC1 was read as TDP1 cell noCPT 18.4µM*, IL-1B inflam inh -77.9*, Six1-Eya2 blk -2.5, TDP1 block 2.6%, CtBP-E1A inh -23.7 and DT40 TDP1 CPT inconclusive.
For CS(=O)(=O)Nc1ccc(C(=O)NCCSCc2c(F)cccc2Cl)cc1 the results were TDP1 cell noCPT inconclusive, IL-1B inflam inh 11.6, Six1-Eya2 blk -0.8, CtBP-E1A inh -1.4 and DT40 TDP1 CPT 1.7%.
Screening Cc1ccc(-c2c(=O)n(OCc3ccccn3)c3ccccc3[n+]2[O-])cc1 returned TDP1 block -1.0%.
COc1cc(OC)cc(C2=Cc3ccccc3C(CC(C)=O)N2c2ccc(-c3cncnc3)cc2)c1 (stereo not given) was read as TDP1 cell noCPT 16.4µM*, IL-1B inflam inh 0.0, Six1-Eya2 blk -1.6, CtBP-E1A inh 1.3 and DT40 TDP1 CPT 18.4µM*.
CCN(Cc1ccccc1)S(=O)(=O)c1ccc(C(=O)N(CCCN(C)C)c2nc3cc(C)cc(C)c3s2)cc1 was read as TDP1 cell noCPT 11.6µM*, IL-1B inflam inh -100.4*, Six1-Eya2 blk -29.3, TDP1 block 6.8%, CtBP-E1A inh inconclusive and DT40 TDP1 CPT 23.1µM*.
CCCNC(=O)Cn1c(=O)cnc2ccccc21 was read as TDP1 cell noCPT -21.6%, IL-1B inflam inh 3.4, Six1-Eya2 blk 13.4, TDP1 block -2.7%, CtBP-E1A inh 20.3 and DT40 TDP1 CPT -3.6%.
For O=C(C1CC1)N1CCc2cc(S(=O)(=O)N(CCO)Cc3ccccc3)ccc21 the results were TDP1 cell noCPT 23.1µM*, IL-1B inflam inh -7.6, Six1-Eya2 blk 0.0, TDP1 block 8.5%[56.1 µM], CtBP-E1A inh 8.0 and DT40 TDP1 CPT inconclusive.
Screening CC1CCN(CCCCOc2cccc(C(C)C)c2)CC1 returned TDP1 cell noCPT inconclusive, IL-1B inflam inh -20.4, Six1-Eya2 blk -3.4, CtBP-E1A inh -2.8 and DT40 TDP1 CPT 16.4µM*.
`COc1ccc(CCNC(=O)CCc2c(C)nc3cc(-c4ccccc4OC)nn3c2C)c(OC)c1` gave TDP1 cell noCPT 16.4µM*, TDP1 block 3.5% and DT40 TDP1 CPT inconclusive.
`COc1ccc(C)cc1NC(=O)CCS(=O)(=O)c1ccc2c(c1)CCN2C(C)=O` gave TDP1 cell noCPT 0.7%, IL-1B inflam inh 35.5, Six1-Eya2 blk -1.7, TDP1 block 0.0%, CtBP-E1A inh -17.1 and DT40 TDP1 CPT -17.0%.
CC(C)(C)c1ccc(-n2ncc3c2CCCC3NC(=O)CCN2CCCC2=O)cc1 (stereo not given) was read as TDP1 cell noCPT 2.06µM*, IL-1B inflam inh 17.8, Six1-Eya2 blk 2.0, TDP1 block 3.9% and DT40 TDP1 CPT 6.51µM*.
`Cc1cc(C)n2nc(-c3cccnc3)nc2n1` gave TDP1 cell noCPT -11.7%, IL-1B inflam inh -8.4, Six1-Eya2 blk -13.3, TDP1 block 2.2%, CtBP-E1A inh -2.0 and DT40 TDP1 CPT 4.0%.
Nc1nc(NCCO)nc(NCc2ccccc2)c1[N+](=O)[O-] was read as TDP1 cell noCPT inconclusive, IL-1B inflam inh 52.0, Six1-Eya2 blk 1.3, CtBP-E1A inh 1.5 and DT40 TDP1 CPT -20.2%.
`CCCCNS(=O)(=O)c1ccc(S(=O)(=O)NCc2ccncc2)cc1` gave TDP1 cell noCPT 7.31µM*, IL-1B inflam inh inconclusive, Six1-Eya2 blk 4.1, TDP1 block 3.3%, CtBP-E1A inh 10.3 and DT40 TDP1 CPT 4.11µM*.
O=C(COn1nnc2ccc(Cl)cc21)NC12CC3CC(CC(C3)C1)C2 was read as TDP1 cell noCPT inconclusive, IL-1B inflam inh -10.5, Six1-Eya2 blk 3.1, TDP1 block 3.5%, CtBP-E1A inh 0.5 and DT40 TDP1 CPT inconclusive.
CCC(C)NCCOCCOc1cc(C)c(Cl)c(C)c1 (stereo not given) was read as TDP1 cell noCPT 14.6µM*, IL-1B inflam inh inconclusive, Six1-Eya2 blk -9.6, TDP1 block 2.7%, CtBP-E1A inh 0.0 and DT40 TDP1 CPT 25.9µM*.
N#CC1=C(SCC(=O)Nc2ccccc2)NC(=O)CC1c1ccco1 (stereo not given) was read as TDP1 cell noCPT 18.4µM*, IL-1B inflam inh -6.9, Six1-Eya2 blk -13.4, CtBP-E1A inh -17.5 and DT40 TDP1 CPT 7.31µM*.
`COc1ncc2nc(-c3cc(F)cc(F)c3)c(=O)n(C3CC3)c2n1` gave TDP1 cell noCPT 0.8% and DT40 TDP1 CPT 4.5%.
`COc1cc(NC(=O)c2cc([N+](=O)[O-])ccc2NC(=O)CNCc2ccccn2)cc(OC)c1` gave TDP1 cell noCPT inconclusive, IL-1B inflam inh 92.5, Six1-Eya2 blk -91.0*, TDP1 block 56.2µM*, CtBP-E1A inh -83.9* and DT40 TDP1 CPT 2.1%.
Cn1c(=O)c(CCc2ccccc2)nc2cnc(N3CCNCC3)nc21 was read as TDP1 cell noCPT 9.2µM* and DT40 TDP1 CPT inconclusive.
Cc1nnc(NC(=O)c2ccc(S(=O)(=O)N3CC(C)OC(C)C3)cc2)o1 (stereo not given) was read as TDP1 cell noCPT -23.2%, IL-1B inflam inh 6.3, Six1-Eya2 blk -27.8, TDP1 block 6.2%, CtBP-E1A inh -21.8 and DT40 TDP1 CPT -10.2%.
`COc1cccc(Oc2ccc(N/C=C/C(=O)C(C)(C)C)cc2)c1` gave TDP1 cell noCPT inconclusive, IL-1B inflam inh -64.7*, Six1-Eya2 blk -12.7, TDP1 block 1.3%, CtBP-E1A inh -21.0 and DT40 TDP1 CPT 0.2%.
`COc1cccc(Cn2c(-c3nonc3NC(C)=O)nc3ccccc32)c1` gave TDP1 cell noCPT 13µM*, TDP1 block 4.7% and DT40 TDP1 CPT 13µM*.
O=C(CN1C(=O)C2CC=CCC2C1=O)NC1=NCCS1 (stereo not given) was read as TDP1 cell noCPT 0.7%, IL-1B inflam inh 1.1, Six1-Eya2 blk -1.4, TDP1 block 6.0%, CtBP-E1A inh -1.7 and DT40 TDP1 CPT -5.6%.
For c1ccc(Cn2c(-c3ccccc3)c[n+]3c2SCCC3)cc1 the results were TDP1 cell noCPT 2.31µM*, IL-1B inflam inh -20.7, Six1-Eya2 blk 30.0, TDP1 block 5.6%, CtBP-E1A inh 48.2 and DT40 TDP1 CPT 2.91µM*.
